# Compounds with a hit are over-represented: about 2.5% of the library has one in this group of screens.
# MEKK3 PB1 HTS – modulators of MEKK3-MEK5 PB1 binding, primary screen, biochemical, wildtype MEKK3, multiplex bead flow cytometry, Alexa488-MEK5 | bead-based flow cytometry, Alexa488-MEK5 binding to MEKK3; actives lie on both sides; 0 = blocked by unlabeled MEK5, 100 = vehicle | binding response (% of control), % at 10 µM | hit rate 1.4% among 290,000 | AID 1529, 2009;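 active = binding response more than 3 SD above or below the average of its plate-row segment, actives on both sides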;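 also: Alexa488 bead fluorescence after subtracting the streptavidin-only scavenger bead signal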
# MEKK2 WT-MEK5 – modulators of MEK5 binding to wildtype MEKK2, primary screen, biochemical, multiplex bead flow cytometry, Alexa488-MEK5 | Mitogen-activated protein kinase kinase kinase 2 (Homo sapiens), Q9Y2U5 | Alexa488-MEK5 binding to MEKK2 WT; actives lie on both sides | binding response (% of control), % at 10 µM | hit rate 1.1% among 290,000 | AID 1531, 2009; in the data active = binding response below about 67% or above about 130%
# GRK2 inh – compounds blocking aptamer binding on GRK2 – biochemical, human GRK2, bead flow cytometry, HTS, primary screen; Beta-adrenergic receptor kinase 1 (Homo sapiens), P25098; FAM-aptamer displacement from GRK2; inhibition of aptamer binding, % at 10 µM; hit rate 0.59% among 330,000;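 active = inhibition of aptamer binding above 40%, roughly 3 SD of noise, on plates passing a quality check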;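 also: median bead fluorescence of bound FAM aptamer so fluorescent compounds give negative values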
# Target sequence (P25098 whole entry, looked up): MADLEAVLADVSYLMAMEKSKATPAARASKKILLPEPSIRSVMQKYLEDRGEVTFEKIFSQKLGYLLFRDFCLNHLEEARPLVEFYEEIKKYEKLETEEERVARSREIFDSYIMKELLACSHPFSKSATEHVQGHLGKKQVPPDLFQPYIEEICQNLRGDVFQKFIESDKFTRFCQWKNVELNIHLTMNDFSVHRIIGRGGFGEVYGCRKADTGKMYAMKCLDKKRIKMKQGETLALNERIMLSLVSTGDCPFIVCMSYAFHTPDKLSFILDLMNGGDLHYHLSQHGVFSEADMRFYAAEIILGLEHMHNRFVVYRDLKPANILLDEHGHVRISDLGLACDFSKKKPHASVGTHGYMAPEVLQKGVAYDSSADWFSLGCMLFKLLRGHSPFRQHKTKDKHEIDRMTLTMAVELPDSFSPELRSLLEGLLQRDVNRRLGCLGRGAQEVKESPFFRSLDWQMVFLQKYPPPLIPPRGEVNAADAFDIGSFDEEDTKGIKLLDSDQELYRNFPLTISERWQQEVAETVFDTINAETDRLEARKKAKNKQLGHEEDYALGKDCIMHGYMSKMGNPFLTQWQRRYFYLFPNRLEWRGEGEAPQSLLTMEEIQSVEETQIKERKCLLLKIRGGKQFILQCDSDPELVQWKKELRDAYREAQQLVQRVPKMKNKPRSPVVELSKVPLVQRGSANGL
# MEKK2 mut-MEK5 – MEK5 binding signal on mutant MEKK2 PB1, primary screen, biochemical, multiplex bead flow cytometry, Alexa488-MEK5. Alexa488-MEK5 binding to MEKK2 mutant. percent response, % at 10 µM. hit rate 0.35% among 290,000. AID 1530, 2009; in the data active = percent response above about 24%, passing the limit was not always enough
# * hit, by the source's call; . = not tested or not shown; [ ] = dose if it differs, or a comment.
SMILES,MEKK3 PB1 HTS,MEKK2 WT-MEK5,GRK2 inh,MEKK2 mut-MEK5
COc1ccc2c(c1)C(=O)Cc1ccccc1O2,.,.,0,.
CCCc1cc(=O)[nH]c(SCC(=O)c2c(C)[nH]c3ccccc23)n1,110,106,0,-1
O=C(N/N=C/c1ccc(OC(=O)c2ccccc2Cl)cc1)c1cc(O)cc(O)c1,85,80,55*,-7
CCN(CC)CCCNc1nc(SC)nc2sc3c(c12)CCN(C)C3,99,153*,0,30*
CSc1ccc(/C=N/NC(=O)CN2CCN(Cc3ccccc3)CC2)cc1,106,124,0,8
O=C(O)Cc1ccc(NS(=O)(=O)c2ccc3ccccc3c2)cc1,105,107,0,6
CCOC(=O)c1cc(-c2ccccc2)n(CCC(=O)N2CCN(c3ccc(OC)cc3)CC2)c1C,95,2.0*,1,-1
CCCCN(CC)S(=O)(=O)c1ccc(C(=O)N(CCCN(C)C)c2nc3cc(C)cc(C)c3s2)cc1,145*,162*,0,6
Cc1c(C=O)c2cc(OCc3ccccc3)ccc2n1C,105,102,1,7
O=C(/C=C/c1ccc(Cl)cc1)N1CCN(Cc2ccccc2)CC1,103,101,44*,5
CCN(CC(=O)NC(=O)Nc1ccccc1F)Cc1ccccc1,.,.,3,.
CCOc1cccc2sc(N(CCCN(C)C)C(=O)c3ccc(S(=O)(=O)N(CC)Cc4ccccc4)cc3)nc12,113,227*,0,54*
Cc1ccccc1NC(=O)Cc1nc(COC(=O)c2cc([N+](=O)[O-])ccc2N)cs1,98,101,55*,0
O=c1nc(N/N=C/c2ccccn2)cn[nH]1,3.0*[inhibitor],4.0*[inhibitor],6,-18
Cc1cc(Br)cc(Cl)c1OC(=O)c1ccncc1,1.0*[inhibitor],1.0*[inhibitor],6,-39
CCN(CC(=O)Nc1c(F)cccc1F)C(=O)/C=C/c1ccc2c(c1)OCO2,.,.,0,.
O=C(O)c1cccc(Nc2ccnc(Nc3cccc(C(=O)O)c3)n2)c1,108,108,0,10
C[C@@H](c1ccccc1)N1C[C@H]2CCCN2c2cc(Br)ccc2S1(=O)=O,.,.,41*,.
O=C(COC(=O)/C=C/c1ccco1)Nc1ncc(C(F)(F)F)cc1Cl,100,106,52*,17
O=C(CCNC(=O)c1ccccc1)N=Nc1c(O)[nH]c2ccccc12,93,93,1,94*
COc1ccccc1C1=CN(Cc2ccccc2)CCC1=O,.,.,3,.
Cn1cc(CNCC2CCCO2)c(-c2ccc(Oc3ccccc3)cc2)n1 (stereo not drawn),99,95,0,-8
COc1cccc(C=Nc2ccc(N3CCOCC3)cc2)c1O,104,104,3,1
CSc1nc2cc(C)nn2c(-c2ccccc2Cl)c1C#N,103,106,0,2
CCOC(=O)c1ccc(Oc2nc(OC)cc(OC)n2)cc1,97,96,0,-5
SMILES,MEKK3 PB1 HTS,MEKK2 WT-MEK5,GRK2 inh,MEKK2 mut-MEK5
COc1ccc2nc(C)cc(NCc3ccc(F)cc3)c2c1,54*[inhibitor],.,0,.
CC[C@]12c3[nH]c4cc(CCC(=O)N(C)C)ccc4c3CCN1C(=O)[C@@H](CC(=O)NCCC1=CCCCC1)C[C@@H]2C(=O)N1CCN(C(=O)C2CC2)CC1,.,.,2,.
Cc1ccc(CN2CC34C=CC(O3)C(C(=O)NCc3ccc5c(c3)OCO5)C4C2=O)cc1 (stereo not drawn),128*,125,1,8
O=C1C2CCCN2c2ccc(S(=O)(=O)N3CCOCC3)cc2N1Cc1cccc(C(F)(F)F)c1 (stereo not drawn),98,-8.0*,0,0
CCc1ccc(NC(=O)CSc2nncn2-c2cccnc2)cc1,97,99,0,-3
CC(=O)c1cc2c(cc1NS(=O)(=O)c1ccccc1F)OCO2,90,94,0,-6
COc1cc(CCC(=O)N2CCN(c3ncccn3)CC2)cc(OC)c1OC,115,111,1,-6
CCC(C)[C@H](NC(=O)N1CC(=O)Nc2ccccc21)C(=O)N1CCC[C@H]1C(=O)O (stereo partly drawn),100,100,0,1
CCS(=O)(=O)Nc1cccc(C2=NN(S(C)(=O)=O)C(c3cccs3)C2)c1 (stereo not drawn),12*[inhibitor],.,0,.
O=C(O)c1sccc1Oc1ccc(NS(=O)(=O)c2cccc(F)c2)cc1,108,104,1,2
Cc1ccc(OCC(=O)N/N=C/c2cccc3cccnc23)cc1,99,101,0,2
O=c1[nH]cnc(O)c1C(c1ccc2c(c1)OCO2)c1c(O)nc[nH]c1=O,97,94,0,-12
CN(C)CCn1cnc2c1c(=O)[nH]c(=O)n2Cc1ccccc1,104,105,3,3
CC(=O)c1ccc(N2CCN(S(=O)(=O)c3cc4c(cc3C)NC(=O)CO4)CC2)cc1,1.0*[inhibitor],0.0*[inhibitor],15,-21
CC(/C=C/C=C/c1ccccc1)=N/NC(=O)CNc1ccccc1C,96,97,55*,-3
Cc1ccccc1Cc1c(C)nc2nc(SCC(=O)NCCCN3CCCC3)nn2c1C,105,136*,0,19
CCOC(=O)c1c(NC(=O)COc2ccccc2C#N)sc2c1CC(C)(C)NC2(C)C,104,134*,0,16
COc1ccccc1N(CCC#N)C(=O)COC(=O)CCC(=O)c1ccc(F)cc1,.,.,2,.
Cc1cnc(NC(=O)CSc2nnc(N)s2)s1,106,-8.0*,0,4
N#Cc1ccc(Oc2ccc(-c3cnc4ccccc4n3)cc2)cc1C#N,96,90,0,2
Cc1ccc(NC2CCCN(C(=O)CN3C(=O)CSC3=O)C2)cc1C (stereo not drawn),100,102,0,4
CC1(c2ccccc2)CC(C)(C)N2C(=O)C3(C(C#N)=C(N)Oc4cc(O)ccc43)c3cccc1c32 (stereo not drawn),101,88,2,-4
CCOC(=O)C1=C(CN2CC(C)CC(C)C2)NC(=O)NC1c1ccc2c(c1)OCO2 (stereo not drawn),97,88,0,-9
COc1ccc(CC(=O)Nc2cccc(C(=O)Nc3cccc(C)c3)c2)cc1,103,99,2,0

# Screening results deposited in PubChem BioAssay by NMMLSC.
